Experimental findings from PubChem BioAssay AID1321 (The Scripps Research Institute Molecular Screening Center, 2008) are described below.

The whole screen tested about 220,000 compounds, of which about 2,600 (1.2%) were called active. Only a selection was taken, and actives are over-represented in it overall. Values without a mark were called inactive.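 Rule for the calls: active = activation above the mean of all tested compounds plus 3 SD, set per screening run (cut at about 8.8% in these data); inactive = the rest.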

The target in the assay is Wee1-like protein kinase (Homo sapiens) (UniProt P30291). Put plainly: compounds stabilizing Wee1-luciferase fusion – cell-based, HeLa, Wee1K328M-luciferase, luminescence, primary screen (AID 1321).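 Note: cells exposed to compound for 20 h before luminescence read; 0% = DMSO alone and 100% = MG132 at 30 µM.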 To be noted: HeLa Luc-Wee1K328M stability, at 5 µM, stronger effect = higher value, 100% = proteasome inhibitor MG132 effect.
As to `Cc1cc(=O)[nH]c(N/N=C/c2ccc3c(c2)OCCO3)n1`, the reporter increase is 3.95%. Then `Fc1ccccc1/C=N/n1c(-c2cccnc2)n[nH]c1=S`, with 0.63%; and `CC(=O)OCCOCn1cnn2c(=O)c(Br)c(C)nc12`, with 5.31%; and `COc1ccc(N2CCN(c3ccc([N+](=O)[O-])nc3)CC2)cc1`, with 2.25%.

On to `C=CCSc1nc(N)cc(=O)[nH]1`, for which the reporter increase was 0.5%.

Take `CN(CCC1CCOCC1)Cc1cn[nH]c1-c1ccc(-c2ccccc2)cc1`: the reporter increase is -2.58%. Take `COc1ccc(CC(=O)n2nc(-c3cccnc3)nc2N)cc1`: the reporter increase was 9.39% (active).

Consider `Cc1ccc(NC(=O)CN2CCc3ccccc3C2)cc1`, for which the reporter increase is 12.7% (active). Then `CCN(CC)CCn1cnc2c1c(=O)n(CCOC(=O)c1cc(OC)c(OC)c(OC)c1)c(=O)n2C`, with -2.15%; and `CCn1c(SCC(=O)c2ccc3ccccc3c2)nnc1-c1cccs1`, with 4.66%; and `C=CCn1c(-c2sc(-c3ccccc3)nc2C)n[nH]c1=S`, with -4.5%.

`CCOC(=O)C/C(C)=N\Nc1ccc([N+](=O)[O-])cc1[N+](=O)[O-]`: the reporter increase was -1.73%.

`Cc1ccc(Nc2nc(N)nc(CSc3nnc(C)s3)n2)cc1`: the reporter increase was 9.2% (active). `O=C(COC(=O)c1cc(S(=O)(=O)N2CCCCC2)ccc1Cl)NCc1ccco1`: the reporter increase was 5.36%. Turning to `O=C(CCCCCN1C(=O)c2cccc3cccc(c23)C1=O)NCc1ccco1`, the reporter increase is -0.37%. As to `Cc1cc(C)c(C)c(S(=O)(=O)N[C@@H](C)C(=O)OC(C)C(=O)NC(N)=O)c1C` (some centres not stated), the reporter increase was -2.95%. Then `CCn1c(C(C)C)n[nH]c1=S`, with 18.6% (active); and `O=C(NCc1cccs1)C1CCN(S(=O)(=O)c2ccc(Cl)cc2)CC1`, with 0.23%.

For `O=C(CSc1nn(-c2ccc(F)cc2)c(=S)s1)NC1CCS(=O)(=O)C1` (configuration not stated), the reporter increase is 0.51%. For the compound `O=C1C2C3C=CC(C3)C2C(=O)N1c1ccc(S(=O)(=O)Nc2nccs2)cc1` (configuration not stated), the reporter increase is -1.57%. Then `Cc1ccc(NC(=O)CCN2CCc3ccccc3C2)cc1`, with 0.24%. Then `O=C(O)c1cccnc1Sc1ncnc2sc3c(c12)CCC3`, with -1.76%; and `COc1ccc(-n2c(=S)[nH]c3sc4c(c3c2=O)CCc2ccccc2-4)cc1`, with 8.88% (active); and `O=C(CSc1nc2[nH]ncc2c(=O)n1-c1ccccc1)N1CCCc2ccccc21`, with -1.42%. Take `COc1ccccc1OCc1nc2ccccc2s1`: the reporter increase is 10.1% (active). Consider `Cn1nc(C(F)(F)F)cc1C(=O)O`, for which the reporter increase is -1.44%. In the case of `O=C(CNCCC1=CCCCC1)Nc1ccccc1N1CCCCCC1`, the reporter increase was -2.9%.

Take `O=C(NC1C2CC3CC(C2)CC1C3)c1ccc(N2CCNCC2)c([N+](=O)[O-])c1` (configuration not stated): the reporter increase is -0.74%. Then `CCN(CC)CCCN=Cc1c(O)n(-c2ccc(C)cc2)c(=O)c2ccccc12`, with 5.68%; and `Nc1nc(O)c(CC(=O)O)s1`, with -1.29%. Then `CCC(C)NC(=O)C1c2ccccc2Oc2ccccc21` (configuration not stated), with 2.05%. Then `CN(c1cccc(NC(=O)Nc2ccc(Cl)cc2)c1)S(C)(=O)=O`, with 4.1%; and `Cc1cc(C)c2c(n1)nn1c(N3CCOCC3)cc(C)nc21`, with -0.28%; and `Cn1ccc(NC(=O)Nc2ccc(Cl)cc2)n1`, with 2.1%.

`COc1cc(N2C(=O)CC3(CCCC3)CC2=O)cc(OC)c1OC`: the reporter increase was -3.15%. On to `Cc1nnc(SCC(=O)N2CCc3ccccc32)n1-c1ccccc1`, for which the reporter increase is 4.42%.

Take `Cc1ccc(NC(=S)NC(=O)c2ccc(-c3ccccc3)cc2)c(C)c1`: the reporter increase is 1.11%. Take `O=C(O)CCn1cc(/C=C/C(=O)c2ccc(Cl)cc2)c(-c2cccc(Br)c2)n1`: the reporter increase is -0.48%. In the case of `Oc1ccc2ccccc2c1C=Nc1ccccc1`, the reporter increase was -2.84%. The same measure for `COc1ccccc1N1CCN(c2ccc([N+](=O)[O-])nc2)CC1`: 12.9% (active); for `C=CCOc1ccc(Cl)cc1CNCCCN1CCOCC1`: -1.69%. Take `O=C(O)C(NS(=O)(=O)c1cccc2nsnc12)c1ccccc1` (configuration not stated): the reporter increase is -0.72%.

On to `COC(=O)Cn1c(O)c(N=NC(=O)OC)c2ccccc21`, for which the reporter increase was -1.42%. With `COc1cccc(/C=N/NC(=O)CNC(=O)c2ccc(S(=O)(=O)N3CCOCC3)cc2)c1OC`, the reporter increase was 12.4% (active). As to `O=C(CC1CCCCC1)NCc1ccco1`, the reporter increase was 0.37%.

Consider `CN1CCN(c2ccc(S(=O)(=O)N3CCOCC3)cc2NC(=O)CCc2ccccc2)CC1`, for which the reporter increase was 1.28%. Then `O=C(NCCCNCc1ccccc1)c1ccc(/C=N/O)nc1`, with 11.4% (active). Turning to `CN(C)C(=O)c1nc2ccc(Cl)cn2c1CNCc1cccc(OC(F)(F)F)c1`, the reporter increase is 0.21%. Then `O=C(Nc1cccc2ncccc12)C(Cl)(Cl)Cl`, with 9.1% (active); and `CC1CCN(Cc2nc(-c3ccc(Cl)cc3)no2)CC1`, with 8.97% (active). Then `Cc1ccc(S(=O)(=O)/N=C(/NC(=S)Nc2c(C)n(C)n(-c3ccccc3)c2=O)c2ccccc2)cc1`, with -0.69%; and `CCCCCC(=O)Nc1ccc2oc(-c3ccncc3)nc2c1`, with -0.09%; and `CC1(C)CN(c2ccc(-c3ccnc4ncnn34)cc2)C1=O`, with 9.83% (active).

`Cc1ccc(Cl)c(OCC(=O)NN2CCN(C)CC2)c1`: the reporter increase is -4.89%. Take `N#Cc1ccc(Oc2ccc(C(F)(F)F)cc2NC(=O)c2ccc(F)cc2)cc1`: the reporter increase was 2.35%. The same measure for `N#CCc1ccc(OC(=O)c2cccnc2)cc1`: -2.7%; for `CCOc1ccc(NC(=S)NC(=O)/C=C/c2ccc(OC)cc2)c([N+](=O)[O-])c1`: 9.57% (active). For `COc1ccccc1-n1cn[nH]c1=S`, the reporter increase was -1.47%. The same measure for `CCN(CC)CCn1c(N)c(S(=O)(=O)c2ccccc2)c2nc3ccccc3nc21`: 12.4% (active); for `Cc1nc(N2CCCCC2)sc1C=O`: -0.49%; for `Cc1c(S(=O)(=O)NCc2ccccc2)c(=O)n(C)c(=O)n1C`: -0.22%. The same measure for `CCc1ccc2oc(-c3ccc(N)cc3)nc2c1`: 18.6% (active). The same measure for `CC(=O)NC(=S)Nc1ccc(NC(=S)NC(=O)c2ccc([N+](=O)[O-])cc2)cc1`: 1.61%; for `CCN(CC)CCNC(=O)CCCCCn1c(=O)[nH]c2cc(C(=O)OC)ccc2c1=O`: -1.39%.

`COc1cc(OC)c(OC)cc1/C=N/Nc1ncnc2c1[nH]c1ccc(C)cc12`: the reporter increase was 0.2%. As for `Cc1cc(Nc2ccc(N3CCOCC3)cc2)c2cccc(C)c2n1`, the reporter increase was 1.6%. Regarding `CCCCN(CCCC)CC(O)Cn1c2ccccc2c(=O)c2ccccc21` (configuration not stated), the reporter increase is 0.32%. The same measure for `S=c1[nH]nc(-c2cccs2)n1/N=C/c1cn(-c2ccccc2)nc1-c1ccc(Cl)cc1`: -0.32%. With `O=C(Nc1cccc(C(F)(F)F)c1)c1ccc(N2CCNCC2)c([N+](=O)[O-])c1`, the reporter increase was 1.22%.

Regarding `Cc1ccc(C(=O)Nc2nc(N)n(-c3ccccc3)n2)cc1`, the reporter increase was -0.93%.

For the compound `N#C/C(=C/c1ccc(-c2ccccc2[N+](=O)[O-])o1)C(=O)NCCN1CCCCC1`, the reporter increase is -2.23%. Consider `COc1ccc(NC(=O)COC(=O)CNC(=O)C2CCCCC2)cc1`, for which the reporter increase was 11.6% (active).

For `NC1=NC(=O)C(Cc2cccc(Cl)c2Cl)S1` (configuration not stated), the reporter increase was 9.04% (active).

With `NC(=O)NC(=O)CSc1nc2cc([N+](=O)[O-])ccc2n1-c1cccc(C(F)(F)F)c1`, the reporter increase is 0.4%.

Regarding `Cc1ccc2c(C)c(C(=O)N3CCC(N4CCC(C(=O)NC5CC5)CC4)CC3)oc2c1`, the reporter increase was 7.23%. The same measure for `O=C(NCCN1CCOCC1)c1c(F)c(F)c(F)c(F)c1F`: -1.64%; for `Clc1ccc(C[n+]2cc(-c3ccccc3)n3c2CCC3)cc1`: -0.29%.

Regarding `COc1ccc(CCN2C(=O)CC(N3CCC(C(N)=O)CC3)C2=O)cc1OC` (configuration not stated), the reporter increase was -3%. Then `Cn1c(=O)c2c(nc(NCc3ccccc3)n2CC(N)=O)n(C)c1=O`, with -2.48%; and `CCOC(=O)c1ccc(NC(=O)Cn2cnc3cc(C)c(C)cc32)cc1`, with -1.24%; and `CCN(CC)S(=O)(=O)c1ccc(NC(=O)CN(c2cccc(F)c2)S(C)(=O)=O)cc1`, with -1.26%. The same measure for `COc1ccc(NS(=O)(=O)c2ccc(N3CCOCC3)c(NC(=O)c3ccccc3Br)c2)cc1`: 0.37%.

As for `COc1ccc(F)cc1S(=O)(=O)N1CCCCC1`, the reporter increase was 2.94%. The same measure for `O=C(CSc1nnc(-c2cccs2)n1Cc1ccccc1)N1CCc2ccccc2C1`: 9.02% (active); for `NS(=O)(=O)c1ccc(CNC(=O)c2cnccn2)cc1`: 3.73%; for `CCn1c2ccccc2c2cc(NC(=O)Nc3ccc([N+](=O)[O-])cc3C)ccc21`: -2.8%. Then `COc1ccc(C(C)=O)cc1COc1ccc(Cl)c(C)c1`, with 1.76%.
